The sample as a whole holds a higher share of hits than the screen did.
TbPYK inhibitor = blocks Trypanosoma brucei pyruvate kinase | TbPYK enzyme, Kinase-Glo Plus ATP luminescence, 45 min | Potency, µM (doses to about 76.8 µM), without a hit: at the top dose activity, negative = inhibition, usual class: inhibitors | 410,000 tested, 0.12% active | AID 624173; further: potency means the concentration at half of the fitted maximal effect; on the % scale 0 is the no-effect control and ±100 the full control effect; nearly all actives have a fitted effect of over 50% in size
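TbPYK + substrate in 50 mM TEA pH 7.2, 100 mM KCl, 10 mM MgCl2, 0.05% BSA, 0.01% Tween-20; cpd pinned; ADP 130 uM final; 45 min RT; Kinase-Glo Plus 10 min; luminescence endpoint.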
Shiga toxin inh = inhibitors of Shiga toxin in Vero cells; 290,000 tested, 9.2% active; AID 2315; Vero cells, Shiga toxin protein synthesis inhibition reporter; inhibition, % at 38.7 µM; in the data active means inhibition mostly above about 28%, no sharp cut-off; inactive means mostly below about 43%; further: 0% is about no effect
CHX counter = affects cycloheximide protein synthesis inhibition readout, counter-screen | cell reporter, cycloheximide protein synthesis inhibition counterscreen | max response, % | 300,000 tested, 12% active | AID 2314; in the data active means max response mostly above about 13%, no sharp cut-off; inactive means mostly below about 14%; further: read at 38.3 µM for the half of the compounds with a filed dose; 0% is about no effect
Sm TGR inh = S. mansoni TGR enzyme inhibition; 360,000 tested, 3% active; purified TGR, DTNB reduction, TNB absorbance 405 nm; Potency, µM (doses to about 114 µM), for the others: at the highest dose activity change, negative = inhibition, most hits filed as inhibitors; AID 485364; Q962Y6; further: potency means the concentration at half of the fitted maximal effect; on the % scale 0 is the no-effect control and ±100 the full control effect; nearly all actives have a fitted effect of over 60% in size
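Kinetic colorimetric format: TGR-catalysed, NADPH-driven DTNB reduction monitored via TNB absorbance. Enzyme dispensed at 20 nM; compound exposure 15 min at room temperature before reaction start.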
LmPK inh = inhibitors of Leishmania mexicana pyruvate kinase; Q27686; purified LmPK, Kinase-Glo ATP luminescence, 1 h; Potency, µM (highest dose often 57.5 µM), inactives show at the highest dose activity change, negative = inhibition, most hits filed as inhibitors; 290,000 tested, 0.37% active; AID 1721; further: potency means the concentration at half of the fitted maximal effect; on the % scale 0 is the no-effect control and ±100 the full control effect
Target sequence (Q27686 whole entry, looked up): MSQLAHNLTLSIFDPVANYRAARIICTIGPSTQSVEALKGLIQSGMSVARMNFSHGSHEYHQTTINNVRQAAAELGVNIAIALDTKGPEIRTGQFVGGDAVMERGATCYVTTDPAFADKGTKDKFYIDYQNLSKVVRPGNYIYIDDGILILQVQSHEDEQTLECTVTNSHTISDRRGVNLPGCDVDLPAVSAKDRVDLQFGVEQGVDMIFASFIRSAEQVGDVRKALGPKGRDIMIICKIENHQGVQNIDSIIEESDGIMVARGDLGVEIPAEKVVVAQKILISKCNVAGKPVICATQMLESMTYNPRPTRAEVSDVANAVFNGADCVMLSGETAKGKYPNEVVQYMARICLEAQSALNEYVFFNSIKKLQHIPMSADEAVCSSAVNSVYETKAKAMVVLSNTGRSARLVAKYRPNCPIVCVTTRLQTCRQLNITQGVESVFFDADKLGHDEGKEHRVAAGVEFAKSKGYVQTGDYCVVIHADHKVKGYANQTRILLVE
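In 50 mM imidazole pH 7.2 with 7 mM MgCl2, LmPK (0.1 nM) turned over PEP (0.5 mM) and ADP (0.1 mM) for 1 h at room temperature. Luciferase read-out of ATP.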
Giardia FBPA inh = blocks Giardia fructose-bisphosphate aldolase activity. purified Giardia FBPA. Potency, µM (titrated, usually from 59.6 µM), for the others: at the top dose activity, negative = inhibition, usual class: inhibitors. 290,000 tested, 0.71% active; further: potency means the concentration at half of the fitted maximal effect; on the % scale 0 is the no-effect control and ±100 the full control effect; nearly all actives have a fitted effect of over 55% in size
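40 nM FBPA preincubated 10 min at RT with compound (up to 57.5 uM final), then substrate plus GAPDH/TPI/NAD/arsenate coupling and diaphorase/resazurin added. Fluorescence read after 20 min at RT, 525/598 nm.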
Starred values were filed as active, the others as inactive; ? = inconclusive; . = no result given; [ ] = dose if it differs, or a comment. Unless noted, the call rests on the fitted dose curve; in most records, active means well fitted curve in the direction sought with a large enough effect; inconclusive means small, poorly fitted or top-dose-only effect, or another doubt; inactive means no such curve, though single readings can be large; an effect the other way counts as inactive or inconclusive.

SMILES | TbPYK inhibitor | Shiga toxin inh | CHX counter | Sm TGR inh | LmPK inh | Giardia FBPA inh
C/C(=N\NC(=O)c1ccccc1)C1C2C=CC(C2)C1(C)C (configuration not stated) | 0% | 91* | 48* | -2% | -5% | 11%
COc1ccc(S(=O)(=O)NCC(c2ccc(N(C)C)cc2)N2CCc3ccccc32)cc1F (configuration not stated) | -8% | . | . | -11% | . | .
CCOc1ccc(N/C(=C(/C(Cl)=C(Cl)Cl)[N+](=O)[O-])n2cncn2)cc1 | . | -6 | 1 | 11µM* | 1% | ?
O=C(CSc1nnc(-c2ccc(C(F)(F)F)cn2)o1)Nc1cccc(Cl)c1 | -5% | 56 | 17* | 8% | 2% | -3%
Cn1nnnc1SCC1=C(C(=O)O)N2C(=O)[C@@H](NC(=O)[C@@H](O)c3ccccc3)[C@@H]2SC1 | -4%[33.2 µM] | . | . | . | . | -18%[21.7 µM]
COc1cccc(-c2nc(CS(=O)CC(=O)NC3CCCC3)c(C)o2)c1 (configuration not stated) | 6% | -2 | -5 | ? | 8% | 8%
CN1C(=O)/C(=C\c2cc(N=Nc3ccccc3)ccc2O)SC1=S | ? | -6 | 1 | 1% | ? | -9%
COc1ccc(/C=N/NC(=O)C(=O)N2CCCCCC2)cc1[N+](=O)[O-] | -5% | 5 | -4 | 1% | 0% | .
CC(C)c1ccc(OCC(=O)N(Cc2ccccc2)c2ccccn2)cc1 | -1% | 17 | 14* | -2% | 2% | 3%
NCCc1ccn[nH]1 | -2% | . | . | 2% | . | -9%[21.7 µM]
c1ccc(-c2cn3ccccc3n2)cc1 | -19% | . | . | . | . | .
CC1CCN(CCCn2c(=S)[nH]c3c(sc4ccccc43)c2=O)CC1 | ? | 105* | 22* | -2% | -2% | -18%
CCOC(=O)c1ccccc1NC1CC(=O)N(c2ccccc2C)C1=O (configuration not stated) | -13% | 33 | -1 | 3.5µM* | -12% | -5%
O=C(c1cccc(F)c1)N1CCC[C@@]2(CCN(c3ncccn3)C2)C1 | 0% | . | . | . | . | 1%
O=C1NC(c2ccccn2)Nc2sc3c(c21)CCC3 (configuration not stated) | -13% | 99* | 31* | 32µM* | -9% | ?
CCOC(=O)C(CS)NCCN[C@@H](CS)C(=O)OCC (some centres not stated) | -5% | . | . | . | . | .
O=C(Nc1nccs1)C1CC=CC2CCN(Cc3ccc(Cl)c(Cl)c3)C(=O)C21 (configuration not stated) | . | -11 | -1 | . | . | 21%
COC1=C(NCc2ccc3c(c2)OCO3)C(=O)C(OC)=C(NCc2ccc3c(c2)OCO3)C1=O | -8% | . | . | . | . | .
COc1ccccc1NC(=O)NC1(C(=O)NCC2CCCO2)CCCCC1 (configuration not stated) | -4% | -4 | -5 | 5% | 4% | 3%
O=C(Cn1[nH]c(=O)c2ccccc2c1=O)N1CC=C(c2ccccc2)CC1 | 0% | -12 | -6 | 0% | 8% | -2%
Cc1ccccc1Nc1nc(-c2ccccc2)c(C(=O)Nc2cccnc2)s1 | 3% | -16 | 16* | 6% | 8% | -19%
CC1=NN(c2nc(-c3ccc(C#N)cc3)cs2)C(=O)C1 | 2% | 53* | 15 | . | 1% | -12%
COCCC(=O)N1CCCC(CCC(=O)NCc2ccc(F)c(F)c2)C1 (configuration not stated) | 0% | 79* | 17* | -18% | 1% | 0%
CSc1ccccc1OCc1cc(C(=O)N2CCCC(C)C2)no1 (configuration not stated) | 1% | 89* | 27* | -8% | -7% | .
CCCCN1CN(S(=O)(=O)c2cccs2)c2nc3ccccc3nc21 | . | 12 | 8 | -29% | 3% | -1%
SMILES | TbPYK inhibitor | Shiga toxin inh | CHX counter | Sm TGR inh | LmPK inh | Giardia FBPA inh
Cn1cc(C(=O)c2cccc(Cl)c2)cc1/C=N\O | -1% | 39 | 33* | -2% | 2% | 3%
CCN(CC)C(=O)c1ccc(NC(=O)Nc2ccccc2F)cc1 | ? | 40 | 16* | -7% | ? | 3%
C=CCOC(=O)C1=C(C)NC(=O)NC1c1ccc(N(C)C)cc1 (configuration not stated) | -3% | -6 | -1 | 45µM* | 7% | -4%
CCCn1c(C)cc(C(=O)COC(=O)c2ccc(Cl)c(S(=O)(=O)N3CCCC3)c2)c1C | -7% | 142* | 31* | 0% | 1% | 0%
O=C1c2c(O)cc(O)cc2O[C@H](c2ccc(O)c(O)c2)C1O (some centres not stated) | . | -10 | -7 | . | . | -19%
COC(=O)c1ccccc1NC(=O)COC(=O)[C@H](C)NC(N)=O | -2% | 14 | 9 | 6% | 3% | -3%
CCOC(=O)c1[nH]c(C)c(/C(O)=C2\C(=O)C(=O)N(CCCN3CCOCC3)C2c2cccs2)c1C (configuration not stated) | -3% | 57 | 19* | ? | 2% | -6%
COc1ccc(/C=C2\SC(=S)N(CCCC(=O)Nc3ccc(O)cc3)C2=O)cc1 | 28% | 51* | 35* | -7% | 2% | 1%
Nc1ccc2oc(=O)c(-c3ccccc3)cc2c1 | -6% | 56* | 36* | -2% | 1% | 2%
O=C(CCC1CCN(Cc2ccccc2)CC1)c1ccc2c(c1)NCCCC2 | -6% | . | . | . | . | .
CN(Cc1ccccc1)C(=C(Cl)Cl)/C(=C1/NCCN1C)[N+](=O)[O-] | 5% | -15 | -4 | -16% | ? | -13%
Cc1ccc(-c2noc(CN(C)C(=O)c3ccoc3C)n2)cc1 | -1% | 88* | 19* | -5% | -9% | 4%
CSc1ccc(S(=O)(=O)NCC(=O)OCC(=O)N(C)CC(=O)Nc2ccc(F)cc2)cc1[N+](=O)[O-] | 0% | . | . | . | . | .
Cc1sc(N)nc1-c1ccc2c(c1)OCCO2 | -2% | 53* | 17* | 10% | 0% | -23%
C=CCN(CC=C)C(=O)c1ccc(OC2CCN(Cc3ccccn3)CC2)cc1 | 1% | -14 | -2 | -20% | 0% | 5%
CS(=O)(=O)N1N=C(c2cccs2)CC1c1ccco1 (configuration not stated) | -5% | 21 | 1 | 7.9µM* | -7% | -11%
Cc1ccc(N2C(=O)c3ccccc3C2C(=O)c2ccc(O)cc2O)cc1 (configuration not stated) | -6% | 29 | -1 | ? | 6% | 1%
Cc1cc(CN(C)C(=O)c2cc(COc3ccc(C)c(C)c3)on2)on1 | -10% | 64* | 56* | -6% | -14% | .
COc1cc(NC(=O)c2cc3ccccc3o2)c(OC)cc1Br | 2% | 12 | 0 | -1% | 2% | 3%
COc1c(O)cc2c(c1O)C(=O)CC(c1ccccc1)O2 (configuration not stated) | . | 71* | 44* | -4% | -3% | 15%
CCC(C)(C)NC(=O)Cc1ccc(C)cc1 | 5% | 83* | 21* | -3% | 1% | 18%
CCOC(=O)C1(Cc2cccc(OC)c2)CCCN(Cc2cnn(C)c2)C1 (configuration not stated) | 1% | -10 | 1 | 0% | 5% | -1%
Cc1cc(C)nc(SCc2cn3c(C)cccc3n2)n1 | -11% | -3 | -3 | -1% | -1% | -11%

Screening data: PubChem BioAssay, National Center for Advancing Translational Sciences (NCATS)
